HT1080NT lethal = qHTS for induction of synthetic lethality in tumor cells producing 2HG: qHTS for the HT-1080-NT fibrosarcoma cell line. HT-1080-NT fibrosarcoma viability, CellTiter-Glo ATP luminescence, 48 h. Potency, µM (titrated, usually from 46.1 µM), for inactives: at the top dose activity, negative = less viability, most hits filed as cytotoxic. 360,000 tested, 1.6% active;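 further: NT is the 2HG producing partner of a matched IDH1 knockdown line; 0% = DMSO-treated cells and -100% = media-only wells without cells; nearly all actives have a fitted effect of over 55% in size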
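Luminescent CellTiter-Glo readout after 48 hours of compound exposure at 37 degrees C defined viability of HT-1080-NT cells. Activity was normalized to DMSO wells and cell-free media wells; concentration-response curves were fitted and assigned curve classes.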
ATXN2 expr inh = Primary qHTS for Inhibitors of ATXN expression | HEK-293 ATXN2-luciferase reporter, luminescence, 24 h | Potency, µM (highest dose often 57 µM), without a hit: top-dose activity change, negative = inhibition, most hits filed as inhibitors | 360,000 tested, 0.72% active | AID 1745845, 2022; further: on the % scale 0 is the no-effect control and ±100 the full control effect; nearly all actives have a fitted effect of over 55% in size
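ATXN2-luciferase reporter cells (luciferase flanked by upstream and downstream ATXN2 gene portions) were treated 24 h at 37 °C with compounds at up to 57 uM. SteadyGlo luminescence gave expression; GF-AFC fluorescence gave viability.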
HT1080 IDH1KD tx = qHTS for induction of synthetic lethality in tumor cells producing 2HG: qHTS for the HT-1080-IDH1KD cell line | HT-1080 IDH1 knockdown viability, ATP luminescence, 48 h | Potency, µM (highest dose often 46.1 µM), without a hit: at the top dose activity, negative = toxicity, most hits filed as cytotoxic | 360,000 tested, 2% active;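 further: 0% = DMSO wells and -100% = cell-free medium wells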
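Viability of IDH1-knockdown HT-1080 fibrosarcoma cells was assessed by CellTiter-Glo after 48 h at 37 °C with titrated compound; concentration-effect curves were classified by fit quality and response size.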
TGFb inhibitor = qHTS for Inhibitors of TGF-b | HepG2 CAGA-GFP TGF-b/SMAD3 reporter, GFP fluorescence, 18 h; TGF-beta stimulated, 500 pg/mL final | Potency, µM (series often up to 46.1 µM), inactives show at the highest dose activity, negative = inhibition, actives largely listed as inhibitors | 410,000 tested, 1.2% active; further: on the % scale 0 is the no-effect control and ±100 the full control effect; nearly all actives have a fitted effect of over 65% in size
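HEPG2 CAGA-GFP cells (1000/well, DMEM with 1% FBS) were pre-incubated 2 h at 37 degrees C, given compound by pin tool, then stimulated with TGF-beta at 500 pg/mL final for 18 h before per-cell GFP fluorescence imaging.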
S2 tox = Viability Counterscreen for Primary qHTS for Inhibitors of ATXN expression | Potency, µM (doses to about 56.7 µM), most hits filed as cytotoxic | 400,000 tested, 0.49% active | AID 651635, 2014 | S2 cells (HEK-293 line with an ATXN2-luciferase reporter) viability, CellTiter-Fluor protease fluorescence, 24 h; further: nearly all actives have a fitted effect of over 40% in size
HepG2 tox = qHTS for Inhibitors of TGF-b: Cytotox Counterscreen; HepG2 CAGA-GFP viability, ATP luminescence, 18 h; Potency, µM (highest dose often 46.1 µM), inactives show top-dose activity change, negative = cytotoxicity, hits mostly cytotoxic; 410,000 tested, 0.76% active
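HepG2 CAGA-GFP cells (1000/well, DMEM with 1% FBS) received compound, then TGF-beta at 500 pg/mL final, and were incubated 18 hours at 37 degrees C. Viability was read by CellTiter-Glo luminescence. Media-only wells were set as complete cell-killing and DMSO as no toxicity.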
An asterisk follows results filed as active; i = inactive; ? = inconclusive; . = no result shown. An excerpt weighted towards active compounds, which were near 3.9% of everything screened. The call rests on the fitted dose curve; in most records, active means well fitted curve in the direction sought with a large enough effect; inconclusive means small, poorly fitted or top-dose-only effect, or another doubt; inactive means no such curve, though single readings can be large; an effect the other way counts as inactive or inconclusive. Potency means the concentration at half of the fitted maximal effect.

SMILES	HT1080NT lethal	ATXN2 expr inh	HT1080 IDH1KD tx	TGFb inhibitor	S2 tox	HepG2 tox
COc1ccc(Nc2nc(-c3cccs3)nc3ccccc23)c(OC)c1	-24.3%	1.4%	-25.5%	4.5%	i	-7.9%
C[C@H]1C[C@H]2[C@@H]3CCC4=CC(=O)C=C[C@]4(C)[C@H]3C(=O)C[C@]2(C)[C@@]1(O)C(=O)CO	.	-0.3%	.	.	i	.
O=C1Cc2cc(Cl)ccc2N1	.	0.2%	.	.	i	.
CCn1c2ccccc2c2cc(Nc3cc(C)nc4ncnn34)ccc21	0.581µM*	?	1.03µM*	?	?	-30.9%
Cc1cc(O)c(C(=O)/C=C/c2cccc([N+](=O)[O-])c2)c(=O)o1	0.8%	-4.5%	16.4%	-11.1%	i	-6.3%
O=C(NNc1nc(-c2ccc(Br)cc2)cs1)c1ccco1	-14.2%	21.8%	?	?	?	-38.4%
COC(=O)c1sc(-c2ccc(Cl)cc2)cc1NC(=O)CSCC(=O)O	9.2%	.	-7.6%	42.4%	i	6.3%
CCOC(=O)C1=C(CC)OC(N)=C(C#N)C1c1cccs1 (configuration not stated)	?	7.1%	22.4µM*	-6.1%	i	-13.1%
CC(O)(COc1ccccc1)c1ccc2c(c1)CN(Cc1cccc3ncccc13)CCO2 (configuration not stated)	.	.	.	.	i	.
COCCN=c1scc(-c2ccco2)n1/N=C/c1ccc(O)c(O)c1O	-8.3%	-14.3%	-13.6%	10.5%	i	4.2%
Cc1noc(C)c1COc1ccccc1C(=O)N1CCN(c2cccc(Cl)c2)CC1	23.1µM*	.	23.1µM*	?	i	-25.4%
COc1cc(C(=O)N/N=C(\Cc2ncc[nH]2)c2ccccc2)cc(OC)c1OC	9.2µM*	?	4.61µM*	11.1%	i	-21.2%
CCc1nc2cc(C(=O)N[C@H]3CCCCNC3=O)cc(NC(=O)c3ccccc3OC)c2n1C	.	.	.	.	i	.
COC(=O)c1cccc(Nc2c3c(nc4ccccc24)CCC3)c1	20.6µM*	-30.6%	16.4µM*	-27.0%	i	-28.6%
CCCCCCCCCC[n+]1ccc(/C=C/c2c(C)[nH]c3ccccc23)c2ccccc21	.	.	.	2.51µM*	.	3.16µM*
CC(N)c1csc(Nc2nncc3ccccc23)n1 (configuration not stated)	?	?	18.4µM*	0.8%	i	-29.0%
COc1cc(Nc2ccc(C)cc2)c([N+](=O)[O-])nc1[N+](=O)[O-]	3.16µM*	0.6%	3.16µM*	-27.7%	?	-20.8%
Cc1cc(NC(=O)c2ccc3c(c2)OCCO3)no1	-29.4%	11.2µM*	-27.9%	-2.1%	i	-23.5%
COCCNCCCOc1ccc(Cl)cc1Br	?	.	?	-6.9%	i	-18.8%
Cc1ccc(CNC(=O)CCNS(=O)(=O)c2ccc(C)cc2)cc1	-2.8%	3.1%	-11.0%	-5.2%	i	-5.7%
COc1cccc(Nc2nc(C(N)Cc3ccc(Cl)cc3)cs2)n1 (configuration not stated)	23.1µM*	25.1µM*	16.4µM*	?	31.6µM*	-72.6%
NC(=O)CSc1nc2c(c(=O)n1-c1ccccc1)C1(CCCCC1)Cc1ccccc1-2	?	0.0%	13µM*	-20.7%	?	-2.3%

Assay outcomes as filed in PubChem BioAssay.
